Measurements from ChEMBL document CHEMBL1157539, “Thousands of chemical starting points for antimalarial lead identification” (Nature, 2010).
Values joined by “and” are separate entries in the source; they are usually repeats but may differ in a detail not shown here. Equal values may be shown once.

Experiments:
Format in all cases: functional
Plasmodium falciparum [1] = assay: GSK_TCMDC: Inhibition of Plasmodium falciparum 3D7 in whole red blood cells, using parasite LDH activity as an index of growth. Test compounds present at 2uM
Plasmodium falciparum [2] = assay: GSK_TCMDC: Inhibition of Plasmodium falciparum Dd2 in whole red blood cells, using parasite LDH activity as an index of growth. Test compounds present at 2uM
HepG2 = assay: GSK_TCMDC: Percent inhibition of human HepG2 cell line. Test compounds present at 10uM.

SMILES	Inhibition (Plasmodium falciparum [1])	Inhibition (Plasmodium falciparum [2])	Inhibition (HepG2)
COC(=O)c1ccc(CC(C)NCC(O)c2cccc(C(F)(F)F)c2)cc1 (stereo not given)	94% and 97%	73% and 87%	0%
O=C(/C=C/c1cc(C(F)(F)F)ccc1F)NC1CCC(CN2CCC(c3c[nH]c4ccccc34)CC2)CC1 (stereo not given)	100%	66%	5%
O=C(O)c1ccc2nc(-c3ccc(-c4ccccc4)cc3)n(C3CCN(Cc4ccc(-c5ncc[nH]5)cc4)CC3)c2c1	91%	99%	3%
Cc1[nH]c2cc(Cl)ccc2c1C1=CCN(CCCCC2(C)C(=O)Nc3ccccc32)CC1 (stereo not given)	94%	90%	0%
Cc1ccc2c(C3=CCN(CCCCC4(C)C(=O)Nc5ccccc54)CC3)c(C)[nH]c2c1 (stereo not given)	95%	91%	9%
COc1ccc(CC(C)NCC(O)c2cccc(C(F)(F)F)c2)cc1 (stereo not given)	98%	94%	0%
CSc1ccc(C[C@@H](C)NC[C@H](O)c2cccc(Cl)c2)cc1.Cl	97%	96%	8%
O=C(C=Cc1ccccc1C(F)(F)F)NC1CCC(CN2CCC(c3c[nH]c4ccccc34)CC2)CC1 (stereo not given)	100%	90% and 47%	47% and 73%
CCCCC1(NC(=O)[C@H](CC(C)C)Nc2ccc(C#N)c3ccccc23)CCCCC1.O=C(O)C(F)(F)F	96%	47%	37%
CCN(CC)CCN1C(=O)C(O)(c2ccccc2Cl)c2c1cc(C#N)cc2C(F)(F)F (stereo not given)	88%	19%	21%
